From PubChem BioAssay AID485317 (Broad Institute, 2010)
The campaign covered roughly 290,000 compounds. About 11,000 (3.8%) were called active.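 How the source made its calls: active means mean replicate inhibition above about 79%, with every replicate also reaching it (limit read from the data); inconclusive means only one of the two criteria met; inactive means mean below limit and not every replicate reaching it.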 Many of the other results were omitted from the sample, so actives are more common in it than they were.

Molecular target: FAD-linked sulfhydryl oxidase ALR (Homo sapiens) (UniProt P55789)
Sequence (P55789 whole entry, looked up): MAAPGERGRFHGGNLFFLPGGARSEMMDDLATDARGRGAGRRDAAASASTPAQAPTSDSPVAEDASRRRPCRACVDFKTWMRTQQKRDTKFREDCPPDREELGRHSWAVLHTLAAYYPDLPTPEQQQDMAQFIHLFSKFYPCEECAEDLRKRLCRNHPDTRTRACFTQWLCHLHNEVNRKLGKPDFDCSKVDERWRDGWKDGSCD
Assay: ALR-catalysed DTT oxidation blockers – biochemical, H2O2 detection, HRP-luminol luminescence, single point, primary screen (AID 485317)
Settings: purified ALR, hits give high values, concentration not given here

| SMILES | inhibition |
| --- | --- |
| CCc1cc(-c2n[nH]c(=S)n2CC(C)C)cs1 | 94.7% (active) |
| CCN(C(=O)CSc1ncnc2c1cnn2-c1ccccc1)C1CCS(=O)(=O)C1 (configuration not stated) | 8.44% (inactive) |
| O=C(c1ccncc1)N1CCN(S(=O)(=O)c2cccc([N+](=O)[O-])c2)CC1 | -48.9% (inactive) |
| Fc1ccc(N2CCN(Cc3cnc(Oc4ccc(Br)cc4)s3)CC2)cc1 | 1.01% (inactive) |
| O=C(OCc1nc2ccccc2[nH]1)C1CCCCC1 | 0.03% (inactive) |
| CC1(c2ccccc2)NC(=O)N(CC(=O)N2CC(=O)Nc3ccccc32)C1=O (configuration not stated) | -7.27% (inactive) |
| CC(=O)NCCNC(=O)c1cc(-c2cccc3ccccc23)nc2ccccc12 | -1.4% (inactive) |
| Clc1ccc(-c2csc(-c3ccncc3)n2)cc1 | -4.48% (inactive) |
| COc1ccc(OCC(=O)N2CCOCC2)cc1 | -7.03% (inactive) |
| O=C(COc1ccc2oc3c(c2c1)CCCC3)Nc1ccccn1 | -9.11% (inactive) |
| COc1ccc(C(=O)Oc2cc(/C=N/NS(=O)(=O)c3ccc(C)cc3)ccc2OC)cc1 | -2.65% (inactive) |
| CN1C(=O)[C@H]2[C@@H](/C=C/c3ccccc3)N3C(=O)CN(Cc4ccc(-c5ccccc5)cc4)C(=O)[C@@]3(C)[C@H]2C1=O | 3.57% (inactive) |
| C[C@H]1CCC(=O)N([C@H](CSc2ccccc2)Cc2ccccc2)CC1 | -5.54% (inactive) |
| COc1ccccc1CCNC(=O)C(=O)NCCC1CCCCN1S(=O)(=O)c1cccs1 (configuration not stated) | -56.8% (inactive) |
| CNC[C@H]1Oc2c(NC(=O)C3CCCCC3)cccc2C(=O)N([C@H](C)CO)C[C@@H]1C | -1.07% (inactive) |
| COc1ccc2c(c1)C=CC1(O2)N(CCO)c2ccccc2C1(C)C (configuration not stated) | -8.22% (inactive) |
| O=C(/C=C/c1ccccc1)Oc1coc(CSc2ncccn2)cc1=O | 97.4% (active) |
| COc1ccc(-c2nnc(SCc3cccnc3)o2)cc1 | -15% (inactive) |
| c1ccc(Nc2n[nH]nc2-c2ccccc2)cc1 | 100% (active) |
| CC(=O)Nc1cccc(C(=O)OCC(=O)NCc2cc(C)c(O)c(C)c2)c1 | 25.7% (inactive) |
| CC1=CC(C)(C)Nc2ccc(OC(=O)C(Cc3ccccc3)N3C(=O)C4CCCCC4C3=O)cc21 (configuration not stated) | -22.1% (inactive) |

| SMILES | inhibition |
| --- | --- |
| CCN(CC(=O)Nc1ccc(OC)cc1)C(=O)CSCc1ccc(C)cc1 | -1.67% (inactive) |
| CCCN(CC(=O)NC(=O)NC1CCCCC1)CC(=O)Nc1cc(Cl)ccc1Cl | -2.78% (inactive) |
| COc1ccc(C(=O)NNC(=S)NC(=O)c2ccccc2)cc1 | 34.7% (inactive) |
| COc1ccc(NS(=O)(=O)c2ccc(F)cc2F)cn1 | -5.33% (inactive) |
| CCN(CC(=O)Nc1ccc(NC(C)=O)cc1)C(=O)CSC(=S)N1CCCC1 | -0.0599% (inactive) |
| CC(=O)NCc1ccc(-c2csc(NC(=O)CCCc3nc4ccccc4c(=O)[nH]3)n2)cc1 | -5.1% (inactive) |
| CCOC(=O)C1CCCN(C(=O)CSc2nnc3nc(C)cc(C)n23)C1 (configuration not stated) | -0.482% (inactive) |
| COc1ccc(S(=O)(=O)NCCCc2ccccc2)cc1 | -2.65% (inactive) |
| C/C(N)=C(/C#N)C(=O)COC(=O)CNS(=O)(=O)c1ccc(C)cc1 | -12.8% (inactive) |
| COc1ccccc1C(=O)NCC(=O)NCCSc1ccc(Br)cc1 | -5.14% (inactive) |
| O=C1OC[C@@H]2CCCN2C(=O)[C@H](CC(=O)N(CCO)Cc2ccccc2)C/C=C\CC[C@@H]1Cc1ccc(F)cc1 | -10.6% (inactive) |
| CCN(CC(=O)Nc1ccc(OC)cc1)C(=O)c1ccc(=O)n(Cc2ccccc2)n1 | 0.415% (inactive) |
| CC1CCCCC12NC(=O)N(CC(=O)OCC(=O)NCc1ccc(F)cc1)C2=O (configuration not stated) | -8.04% (inactive) |
| COC(=O)/C=C\C(=O)Nc1cccc([N+](=O)[O-])c1 | 97.8% (active) |
| Cc1cc(C)cc(OCc2nnc(SCC(=O)Nc3ccccc3)o2)c1 | 5.24% (inactive) |
| Cc1cc(NC(=O)CSCc2nc(-c3cccc(Cl)c3)oc2C)no1 | 96.6% (active) |
| O=C(c1ccc(S(=O)(=O)NCc2ccco2)cc1)N1CCN(c2ccccc2)CC1 | 33.8% (inactive) |
| CCC(=O)NC(=S)Nc1ccc(NC(=O)c2ccco2)c(Cl)c1 | -18.1% (inactive) |
| N#Cc1ccc(C2=CC(=O)C[C@H](c3ccc(Cl)cc3)C2)cc1 | -5.77% (inactive) |
| COC(=O)c1ccc(SCc2ccccc2)nc1 | -2.47% (inactive) |
| COC(=O)CNS(=O)(=O)c1ccc(Cc2ccc(S(=O)(=O)NCC(=O)OC)cc2)cc1 | 99.2% (active) |

| SMILES | inhibition |
| --- | --- |
| Cc1ccc(NC(=O)c2cccc(S(=O)(=O)N3CCCc4ccccc43)c2)nc1 | -1.14% (inactive) |
| CCOC(=O)c1cc(NC(=O)c2cccnc2)ccn1 | -12.6% (inactive) |
| COc1ccc(-c2cc(C(=O)N(C)Cc3ccc(OC)c(OC)c3OC)c3ccccc3n2)cc1OC | 0.485% (inactive) |
| Cc1oc2nc(SCC(=O)NCc3cccnc3)nc(N)c2c1C | -4.94% (inactive) |
| O=C1C=C(c2ccccc2)CCC1 | 0.158% (inactive) |
| CC(=O)N/C(=C\c1ccccc1)C(=O)OC(C)C(=O)N(C)c1ccccc1 (configuration not stated) | 0.887% (inactive) |
| CN(C)CCn1c2c(c(SCC(=O)NCc3ccccc3)nc1=O)CCC2 | -45.9% (inactive) |
| CC(=O)Nc1ccc(NC(=O)CSCc2cnn(-c3ccccc3)c2-n2cccc2)cc1 | 98.3% (active) |
| Cc1cc(SCC(=O)c2ccccc2)nc(SCC(=O)c2ccccc2)n1 | 1.19% (inactive) |
| COc1cccc(NC(=O)CCc2nnc3ccc(N4CCC(C)CC4)nn23)c1 | -1.49% (inactive) |
| Cc1ccc(CC(=O)Nc2ccc(S(=O)(=O)N3CCOCC3)cc2)cc1C | -2.53% (inactive) |
| Cc1nc(SCC(=O)c2ccccc2)c([N+](=O)[O-])[nH]1 | 97.8% (active) |
| Cc1ccc(Cn2ccc(NC(=O)C3C4CCC(C4)C3C(=O)O)n2)cc1 (configuration not stated) | 1.86% (inactive) |
| CCOC(=O)c1c(NC(=O)CSc2nnc(C)c(=O)[nH]2)sc2c1CCC2 | 90% (active) |
| COc1cc(/C=C/C(=O)OCC(=O)Nc2cccc(Oc3ccccc3)c2)ccc1O | -5.43% (inactive) |
| COc1cccc(N2CCN(c3ccc4nnc(CCC(=O)N5CCN(C)CC5)n4n3)CC2)c1 | 98.2% (active) |
| Cc1ccc(N2C(=O)C3C(c4ccccc4)(C2=O)C3(c2ccccc2)c2ccccc2)cc1 (configuration not stated) | -4.39% (inactive) |
| O=C(Nc1ccccc1Cl)/C(Cl)=C(\Cl)S(=O)c1ccccc1 (configuration not stated) | 97.6% (active) |
| CN(C)c1ccc(-n2cccc2/C=N/n2cnnc2)cc1 | 98.6% (active) |
| COc1ccc(Br)cc1/C=N/n1c(C)nnc1C | -4.68% (inactive) |
